CaV13 ICDI inh – Disruptors of the CACNA1D IQ motif to Ca2+-dependent inactivation inhibitor domain association, primary screening, Förster resonance energy transfer in intact living … | HEK cells, CFP/YFP FRET ICDI-IQ, plate reader, 10 min; percent FRET-ratio fall versus neutral wells | inhibition, % at 12.3 µM | 0.098% of 340,000 active;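 active = mean replicate inhibition of at least 30% and at least 1% of replicates passing that level; inconclusive = only one of the two criteria is met; inactive = neither criterion is met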;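 also: 0% = median of the neutral control wells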
IDE cell activ – IDE (human) activation, cell-based; P14735; HEK cells, FAbeta-B cleavage, fluorescence polarization; 0% vehicle, 100% cell-free pure enzyme wells; activation, % at 5.96 µM; 0.073% of 340,000 active;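 active = activation above the mean of all tested compounds plus 3 SD, set per screening campaign, cut at about 17% in these data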
ALR H2O2 inh – inhibitors of human sulfhydryl oxidase ALR. P55789. purified ALR, DTT oxidation, H2O2 HRP-luminol luminescence. inhibition, % (no concentration beside the values). 3.8% of 290,000 active. AID 485317;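 active = mean replicate inhibition above about 79%, with every replicate also reaching it, limit read from the data; inconclusive = only one of the two criteria met; inactive = mean below limit and not every replicate reaching it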
Target sequence (P55789 whole entry, looked up): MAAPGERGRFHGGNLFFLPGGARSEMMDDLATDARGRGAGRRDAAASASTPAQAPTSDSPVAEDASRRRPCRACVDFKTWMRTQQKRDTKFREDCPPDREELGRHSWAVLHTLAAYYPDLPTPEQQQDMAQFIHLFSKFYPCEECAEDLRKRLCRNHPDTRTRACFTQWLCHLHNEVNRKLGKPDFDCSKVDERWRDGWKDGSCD
PolyA inh – inhibitors of polyadenylation in S. cerevisiae. S. cerevisiae SKY197-pL101 polyadenylation reporter, beta-gal luminescence; efflux-impaired pdr1/pdr3 knockout yeast; score 100 = 6 SD above DMSO. activity score, % at 12 µM. 0.02% of 300,000 active;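 active = lowest replicate activity score at least 50, where 100 means six control SD above control mean; inconclusive = lowest score under 50 but half or more replicates reach 50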;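 also: yeast exposed to compound for 9 h at 30 °C; higher score means more reporter readthrough which indicates perturbed polyadenylation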
M18AAP inhibitor – PfM18AAP enzyme inhibition. recombinant PfM18AAP, H-Glu-NHMec fluorogenic cleavage. inhibition, % at 7.35 µM. 1.2% of 290,000 active. AID 1822;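 active = inhibition above the campaign mean inhibition over all tested compounds plus 3 SD, cut at about 28% in these data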;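 also: 0% = plate median of test compound wells and 100% = 2 mM ZnCl2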
IDE cell inh – inhibitors of human insulin-degrading enzyme in cells. HEK cells, FAbetaB cleavage, fluorescence polarization. inhibition, % at 5.59 µM. AID 434962. 0.41% of 320,000 active;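 active = percent inhibition above the average of all tested compounds plus 3 SD, set per screening campaign, cut at about 16% in these data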;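 also: IDE supplied by intact live HEK cells; FP after avidin binding of uncleaved biotin substrate so inhibition keeps polarization high; 0% = DMSO wells and 100% = 60 µM reference IDE inhibitor Ii1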
Starred values were filed as active, the others as inactive. In the library only some 4.1% were active in any assay of this set; here they are far more common.

For O=S(=O)(Oc1ccc(Cl)cc1)c1cccc2cccnc12 the results were CaV13 ICDI inh -4.2, ALR H2O2 inh -9.5, PolyA inh -5.7, M18AAP inhibitor -1.0 and IDE cell inh -0.2.
COc1ccc(-c2nc(CS(=O)CC(=O)NCCc3ccc(C)cc3)c(C)o2)cc1OC (centres undefined) was read as CaV13 ICDI inh -3.3, IDE cell activ 7.9, ALR H2O2 inh 99.3*, PolyA inh 3.3, M18AAP inhibitor -10.7 and IDE cell inh 3.0.
Screening Cn1c(SCC(=O)c2ccccc2)nnc1-c1cnccn1 returned CaV13 ICDI inh -4.6, IDE cell activ -3.1, ALR H2O2 inh 97.0*, PolyA inh 9.5, M18AAP inhibitor 1.2 and IDE cell inh -3.1.
Screening COc1ccc(-c2nc(CS(=O)CC(=O)NCCCN3CCCC(C)C3)c(C)o2)cc1OC (centres undefined) returned CaV13 ICDI inh -5.0, IDE cell activ 6.8, ALR H2O2 inh 98.7*, PolyA inh -15.0, M18AAP inhibitor -1.5 and IDE cell inh -0.6.
Cc1ccc(S(=O)(=O)NC(=O)Nc2ccc(C)cn2)cc1 was read as CaV13 ICDI inh -2.6, IDE cell activ 2.1, ALR H2O2 inh -0.6, PolyA inh 0.3, M18AAP inhibitor -5.1 and IDE cell inh -2.7.
`COc1ccc(OC)c(CNC(=O)c2coc(=O)c3ccccc23)c1` gave CaV13 ICDI inh -7.4, IDE cell activ 5.3, ALR H2O2 inh 2.0, PolyA inh 16.3, M18AAP inhibitor -10.6 and IDE cell inh 6.5.
Screening COc1cc(NS(C)(=O)=O)ccc1Nc1c2ccccc2nc2ccccc12 returned CaV13 ICDI inh -3.8, IDE cell activ 4.8, ALR H2O2 inh 98.6* and IDE cell inh -5.8.
Screening NS(=O)(=O)c1ccc(NNC(=O)c2ccc(Br)o2)c([N+](=O)[O-])c1 returned CaV13 ICDI inh -10.7, IDE cell activ 4.8, ALR H2O2 inh 86.3* and IDE cell inh 3.9.
Oc1c(Br)cc(Br)cc1/C=N/n1c(-c2ccccc2)n[nH]c1=S was read as CaV13 ICDI inh -7.4, IDE cell activ 0.8, PolyA inh -21.5, M18AAP inhibitor 14.9 and IDE cell inh -2.6.
O=C(O)c1c(C(=O)O)c(-c2ccc(Br)cc2)n2c1CSC2 was read as CaV13 ICDI inh -19.0, IDE cell activ 1.0, ALR H2O2 inh 97.9*, PolyA inh 2.6, M18AAP inhibitor 10.2 and IDE cell inh -1.1.
COc1ccc(-c2nc3ccccn3c2/N=C/c2ccc(OC)c(OC)c2)cc1O was read as CaV13 ICDI inh -13.7, IDE cell activ 4.9, PolyA inh 5.7, M18AAP inhibitor -2.1 and IDE cell inh -2.6.
O=C(NCc1nnc(SCC(=O)N2CCCc3ccccc32)o1)c1c(F)cccc1Cl was read as CaV13 ICDI inh 7.6, IDE cell activ -0.2, ALR H2O2 inh 44.0, PolyA inh 8.7, M18AAP inhibitor 2.8 and IDE cell inh 1.7.
`CCCCOC(=O)n1c(=S)oc2cc(Cl)ccc21` gave CaV13 ICDI inh -5.3, IDE cell activ -5.9, ALR H2O2 inh 52.8, PolyA inh -21.4, M18AAP inhibitor -0.5 and IDE cell inh -6.4.
N#Cc1cc(Nc2c(N)nc[nH]c2=O)c([N+](=O)[O-])cc1C#N was read as CaV13 ICDI inh -20.4, IDE cell activ 1.6, ALR H2O2 inh -26.0, PolyA inh -6.9, M18AAP inhibitor -2.7 and IDE cell inh 2.1.
CCc1nnc2n1N=C(c1ccc(Cl)cc1)CS2 was read as CaV13 ICDI inh -5.2, IDE cell activ 4.6, ALR H2O2 inh -2.7, PolyA inh -2.6, M18AAP inhibitor -3.8 and IDE cell inh 5.1.
Screening O=C(Nc1ccccc1O)C(c1ccccc1)c1ccccc1 returned CaV13 ICDI inh -12.0, IDE cell activ 2.4, ALR H2O2 inh 5.2, PolyA inh -8.7, M18AAP inhibitor 4.3 and IDE cell inh -1.8.
`Cc1nc2c(c(C)nn2-c2ccccc2)c(C)c1CCC(=O)Nc1ccc(CN2CCCC2)cc1` gave CaV13 ICDI inh -6.3, IDE cell activ 7.1, ALR H2O2 inh -1.5, PolyA inh -0.6, M18AAP inhibitor -0.6 and IDE cell inh -0.7.
Screening Cc1ccc(N/N=C/c2ccc(N3CCOCC3)cc2)cc1C returned CaV13 ICDI inh -5.0, IDE cell activ 3.3, ALR H2O2 inh 98.6*, PolyA inh 1.7, M18AAP inhibitor 12.4 and IDE cell inh -4.6.
`O=C(Nc1cc(S(=O)(=O)N2CCOCC2)ccc1N1CCOCC1)c1ccccc1Cl` gave CaV13 ICDI inh -9.7, IDE cell activ 7.1, ALR H2O2 inh -3.1 and IDE cell inh 1.8.
Screening CCOP(=O)(OCC)C(Nc1ccc(OC)cc1)c1ccco1 (centres undefined) returned CaV13 ICDI inh -8.9, IDE cell activ 3.1, ALR H2O2 inh 94.9*, PolyA inh 15.2, M18AAP inhibitor -8.2 and IDE cell inh -3.6.
`COc1cc([N+](=O)[O-])cc(CN2CCCCC2)c1O` gave CaV13 ICDI inh -7.7, IDE cell activ 6.5, ALR H2O2 inh 98.0*, PolyA inh 10.8, M18AAP inhibitor -3.1 and IDE cell inh -3.9.
Cc1c(Cl)cccc1NS(=O)(=O)c1ccc2c(c1)C1C=CCC1C(c1ccc(C(=O)O)cc1)N2 (centres undefined) was read as IDE cell activ -2.5, ALR H2O2 inh 98.0*, M18AAP inhibitor 6.2 and IDE cell inh 2.8.
`CCC1(CC)NC(=O)N(CC(=O)OC(C)C(=O)Nc2ccc(NC(C)=O)cc2)C1=O` (centres undefined) gave CaV13 ICDI inh -6.1, IDE cell activ -1.9, ALR H2O2 inh -1.3, PolyA inh 2.5 and IDE cell inh -3.1.
`COc1cccc(C2Nc3ccccc3NC3=C2C(=O)CC(C)(C)C3)c1` (centres undefined) gave CaV13 ICDI inh -20.7, IDE cell activ 2.3, ALR H2O2 inh 98.2*, PolyA inh 7.3, M18AAP inhibitor 6.3 and IDE cell inh 2.3.
`CNC(=O)c1csc(-c2ccc(C)cc2)n1` gave CaV13 ICDI inh -4.6, IDE cell activ 1.8, ALR H2O2 inh 98.7*, PolyA inh -0.1, M18AAP inhibitor -13.0 and IDE cell inh -2.3.
CCCCS(=O)CC(COCc1ccccc1)OC(=O)CSc1nc(C)cc(C)n1 (centres undefined) was read as CaV13 ICDI inh -5.1, IDE cell activ -6.0, ALR H2O2 inh -3.3, PolyA inh 9.5, M18AAP inhibitor -2.9 and IDE cell inh -3.3.
Screening Cc1ccc(C)c(S(=O)(=O)Nc2ccc(C(=O)N3CC(C)OC(C)C3)cc2)c1 (centres undefined) returned CaV13 ICDI inh -1.8, IDE cell activ 2.9 and IDE cell inh 0.5.
`Cc1cccc(OCC(=O)Nc2ccc(S(=O)(=O)Nc3onc(C)c3C)cc2)c1C` gave CaV13 ICDI inh -1.5, IDE cell activ 4.3, ALR H2O2 inh 52.9, PolyA inh 4.0, M18AAP inhibitor -3.1 and IDE cell inh -1.7.
`CCOC(=O)Cc1csc(SCC(=O)N2CCN(c3ccc(OC)cc3)CC2)n1` gave CaV13 ICDI inh -3.6, IDE cell activ -3.0, ALR H2O2 inh 87.0*, PolyA inh 3.6, M18AAP inhibitor 1.7 and IDE cell inh 8.1.
O=C(O)c1cccc(N2C(=O)CSC2c2ccccc2)c1 (centres undefined) was read as CaV13 ICDI inh -5.3, IDE cell activ -0.4, ALR H2O2 inh -1.8, PolyA inh 7.7, M18AAP inhibitor 0.3 and IDE cell inh -1.9.

Compound activity deposited in PubChem BioAssay by several laboratories.
